# Laboratory results published in PubChem BioAssay (NCATS).
# Where “and” joins values, the source holds several entries; their conditions need not be identical. Identical values can stand only once. Inconclusive results are not listed. Unmarked numbers belong to inactive results. Calls of active or inactive are those of the source. Calls follow the shape of the dose curve; as a rule, active = well fitted inhibition curve with a large enough effect; inconclusive = small, poorly fitted or top-dose-only effect; inactive = flat fitted curve, though single readings scatter.
# Tested on: HaCat
# Test: Cytotoxic Profiling of Annotated Libraries Using Quantitative High-Throughput Screening (AID 1296008); also: nearly all actives have a fitted effect of over 60% in size
# Details: Five cell lines viability, CellTiter-Glo ATP luminescence, 48-72 h; max response: hits give low values
# Procedure, shortened: (§1)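 Compounds were pin-transferred onto cells and incubated 48 or 72 hr at 37 degree Celsius, 95% humidity. CellTiter-Glo was added, plates sat 10 min at room temperature, then ATP-coupled luminescence was imaged as the viability read-out.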
# % is scaled to controls: 0 for no effect and ±100 for the full control effect; potency is read from the fitted curve at half-maximal effect.
Structure (SMILES),max response,Potency,outcome
CN(C)c1ccc(N=NS(=O)(=O)O)cc1,-1.75%,–,–
C#C[C@]1(O)CC[C@H]2[C@@H]3CCc4cc(O)ccc4[C@H]3CC[C@@]21C,–,4.73 µM (active),–
CCN(CC)CCCCNc1ncc2cc(-c3c(Cl)cccc3Cl)c(NC(=O)NC(C)(C)C)nc2n1,–,20.6 µM (active),–
CCCCCCOc1ccccc1C(N)=O,-20.5%,–,–
CN(C)[C@@H]1C(=O)C(C(=O)NCN2CCCC2)=C(O)[C@@]2(O)C(=O)C3=C(O)c4c(O)cccc4[C@@](C)(O)C3C[C@@H]12 (some centres not stated),-12.7%,–,–
O=c1cc(-c2ccccc2)oc2ccccc12,–,34 µM (active),–
Nc1nc2ccc([N+](=O)[O-])cc2s1,–,27.3 µM (active),–
COC(=O)C1=C(C)NC(C)=C(C(=O)OCC(C)C)C1c1ccccc1[N+](=O)[O-] (configuration not stated),0.281%,–,–
NS(=O)(=O)c1ccc(-n2nc(C(F)(F)F)cc2-c2ccc(Cl)cc2)cc1,–,–,inactive

# Tested on: KB-3-1
# Test: as above
# Details: Five cell lines viability, CellTiter-Glo ATP luminescence, 48-72 h; max response: hits give low values
# Procedure, shortened: as §1
Structure (SMILES),max response,Potency
CN(C)c1ccc(N=NS(=O)(=O)O)cc1,-10.4%,–
O=C(O)COc1ccc(C(=O)c2cccs2)c(Cl)c1Cl,-1.65% and 4.87%,–
C=C(Nc1ccc(OCC)cc1)Nc1ccc(OCC)cc1,-11.3% and -9.03%,–
C[N+](C)(C)CCOP(=O)(O)OP(=O)([O-])OC[C@H]1O[C@@H](n2ccc(N)nc2=O)[C@H](O)[C@@H]1O,10.6% and -5.11%,–
CCCCC[C@H](O)/C=C/[C@@H]1[C@@H](C/C=C\CCCC(=O)O)[C@@H](O)C[C@H]1O,4.45% and 3.57%,–
CCCCCC[C@@H](O)C/C=C\CCCCCCCC(=O)O,-2.77% and 6.21% and -9.38%,–
CN1[C@@H](CC(=O)c2ccccc2)CCC[C@H]1C[C@H](O)c1ccccc1,-11.5%,–
CC(C)Cc1ccc([C@H](C)C(=O)O)cc1,-10.1%,–
CC[C@H]1OC(=O)[C@H](C)C(=O)[C@H](C)[C@@H](O[C@@H]2O[C@H](C)C[C@H](N(C)C)[C@H]2O)[C@](C)(OC)C[C@@H](C)C(=O)[C@H](C)[C@H]2N(CCCCn3cnc(-c4cccnc4)c3)C(=O)O[C@]12C,6.09% and 49.1%,–
CC(=O)[C@]1(O)Cc2c(O)c3c(c(O)c2[C@@H](O[C@H]2C[C@H](N)[C@H](O)[C@H](C)O2)C1)C(=O)c1c(O)cccc1C3=O,–,4.61 µM (active) and 5.17 µM (active)
CCCCCCOc1ccccc1C(N)=O,0.591%,–
CN(C)[C@@H]1C(=O)C(C(=O)NCN2CCCC2)=C(O)[C@@]2(O)C(=O)C3=C(O)c4c(O)cccc4[C@@](C)(O)C3C[C@@H]12 (some centres not stated),3.68% and -3.42%,–
C=CCN1C(=O)C(CC(C)C)NC1=S (configuration not stated),11.7% and 6.26%,–
O=c1cc(-c2ccccc2)oc2ccccc12,–,199 nM (active)
Nc1nc2ccc([N+](=O)[O-])cc2s1,-15.7%,–
CC1(C)C[C@@H]1C(=O)N/C(=C\CCCCSC[C@H](N)C(=O)O)C(=O)O,4.27% and -2.38%,–
O=C(O)[C@H](O)[C@@H](O)[C@H](O)[C@H](O)CO,1.75% and -7.15%,–
NS(=O)(=O)c1ccc(-n2nc(C(F)(F)F)cc2-c2ccc(Cl)cc2)cc1,-3.63%,–
